For 7 molecules, Potency and max response results are on record in PubChem BioAssay (Tox21).

A number with no mark means an inactive call. Inconclusive results are not listed. Calls of active or inactive are those of the source. The call rests on the fitted dose curve; in most records, active means well fitted curve in the direction sought with a large enough effect in the repeat runs; inconclusive means weak or mixed curves; inactive means no such curve, though single readings can be large; an effect the other way counts as inactive or inconclusive.

A short description of test [1]: qHTS RealTime-Glo MT Cell Viability Assay in HepG2 cells - 40 hour (AID 1224870). Further: nearly all actives have a fitted effect of over 50% in size. The method in brief: (§1)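 Real-time viability: cells seeded at 600 per well together with NanoLuc and cell-permeant prosubstrate, compounds added after 5 h incubation. Luminescence tracked at 0, 8, 16, 24, 32 and 40 h of exposure.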
In general terms: Quantitative high-throughput screening tests each substance at several concentrations.

The nature of test [2]: A CellTox Green Cytotoxicity Assay to monitor cytotoxicity in HEK293 cells - 40 hour (AID 1224871). Further: nearly all actives have a fitted effect of over 45% in size. A digest of the protocol:
(§2)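 Dead-cell fluorescence measured kinetically: asymmetric cyanine dye, HEK293, 600 cells/well, 5 h settle, 23 nL cpd/DMSO, 37 C, reads 0–40 h every 8 h.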

A short description of test [3]: qHTS RealTime-Glo MT Cell Viability Assay in HEK293 cells - 16 hour (AID 1224872). Further: top concentration of the series differs between compounds; nearly all actives have a fitted effect of over 50% in size. A digest of the protocol: (§3)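 Cells + reagent dispensed (600 cells/well, HEK293) → 5 h at 37 C/5% CO2 → 23 nL compound in DMSO pinned → 40 h at 37 C → luminescence read at 0, 8, 16, 24, 32, 40 h.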
The nature of test [4]: qHTS RealTime-Glo MT Cell Viability Assay in HepG2 cells - 8 hour (AID 1224873). Further: nearly all actives have a fitted effect of over 55% in size. The method in brief: as §1
A short description of test [5]: qHTS RealTime-Glo MT Cell Viability Assay in HEK293 cells - 40 hour (AID 1224874). Further: nearly all actives have a fitted effect of over 50% in size. To be noted: RealTime-Glo luminescence; max response: active compounds read low. A digest of the protocol:
(§4)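 600 HEK293 cells per well, dispensed already mixed with RealTime-Glo MT reagents. Compound dosing came 5 h later. The same wells were read for luminescence at 0, 8, 16, 24, 32 and 40 h of exposure at 37 C.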

Test [6] is described as follows: A CellTox Green Cytotoxicity Assay to monitor cytotoxicity in HEK293 cells - 24 hour (AID 1224875). Further: series mostly up to about 77 µM; nearly all actives have a fitted effect of over 45% in size. The method in brief: as §2
A short description of test [7]: A CellTox Green Cytotoxicity Assay to monitor cytotoxicity in HepG2 cells - 16 hour (AID 1224876). Further: nearly all actives have a fitted effect of over 45% in size. The method in brief: (§5)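 First, HepG2 cells (600/well) mixed with reagent were plated; second, after 5 h at 37 C they received compounds via pintool; third, fluorescence was measured at 0 h through 40 h at 8 h intervals.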
The nature of test [8]: qHTS RealTime-Glo MT Cell Viability Assay in HepG2 cells - 32 hour (AID 1224877). Further: nearly all actives have a fitted effect of over 55% in size. A digest of the protocol:
(§6)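 Real-time, nonlytic viability: 600 HepG2 cells/well mixed with NanoLuc enzyme plus prosubstrate; 5 h settle, compound (DMSO) added by pintool; luminescence monitored over 40 h at 37 C.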

The nature of test [9]: A CellTox Green Cytotoxicity Assay to monitor cytotoxicity in HepG2 cells - 40 hour (AID 1224879). Further: nearly all actives have a fitted effect of over 40% in size. The method in brief:
as §5

Test [10] in a line: qHTS RealTime-Glo MT Cell Viability Assay in HEK293 cells - 0 hour (AID 1224880). Further: nearly all actives have a fitted effect of over 45% in size. Further: potency means the concentration at half of the fitted maximal effect. The method in brief:
as §4

Test [11] is described as follows: A CellTox Green Cytotoxicity Assay to monitor cytotoxicity in HepG2 cells - 0 hour (AID 1224882). Further: nearly all actives have a fitted effect of over 35% in size. The method in brief:
as §5

A short description of test [12]: A CellTox Green Cytotoxicity Assay to monitor cytotoxicity in HepG2 cells - 32 hour (AID 1224883). Further: nearly all actives have a fitted effect of over 50% in size. A digest of the protocol:
as §5

A short description of test [13]: A CellTox Green Cytotoxicity Assay to monitor cytotoxicity in HEK293 cells - 8 hour (AID 1224884). Further: nearly all actives have a fitted effect of over 35% in size. The method in brief: as §2
Test [14] in a line: qHTS RealTime-Glo MT Cell Viability Assay in HEK293 cells - 24 hour (AID 1224886). The method in brief: as §3
A short description of test [15]: qHTS RealTime-Glo MT Cell Viability Assay in HEK293 cells - 8 hour (AID 1224887). A digest of the protocol:
as §4

Test [16] in a line: A CellTox Green Cytotoxicity Assay to monitor cytotoxicity in HEK293 cells - 16 hour (AID 1224888). Further: nearly all actives have a fitted effect of over 35% in size. The method in brief:
as §2

Test [17] in a line: qHTS RealTime-Glo MT Cell Viability Assay in HepG2 cells - 0 hour (AID 1224889). Further: nearly all actives have a fitted effect of over 50% in size. Further: potency means the concentration at half of the fitted maximal effect. A digest of the protocol: as §6
Test [18] can be described thus: A CellTox Green Cytotoxicity Assay to monitor cytotoxicity in HepG2 cells - 24 hour (AID 1224878). Further: nearly all actives have a fitted effect of over 45% in size. The method in brief: as §5
A short description of test [19]: qHTS RealTime-Glo MT Cell Viability Assay in HepG2 cells - 16 hour (AID 1224885). Further: nearly all actives have a fitted effect of over 50% in size. The method in brief: as §6
Test [20] can be described thus: A CellTox Green Cytotoxicity Assay to monitor cytotoxicity in HEK293 cells - 32 hour (AID 1224881). Further: nearly all actives have a fitted effect of over 40% in size. A digest of the protocol: as §2
On the % scale 0 is the no-effect control and ±100 the full control effect.

As for `CC[N+](C)(C)c1cccc(O)c1`, the Potency entry in [1], in test [2], in [3], in test [4], in test [6] and in [7] was “inactive” in each case. In addition, the Potency result in test [8], in [9], in [10], in test [11], in test [12] and in test [13] was “inactive” in each case. The Potency entry in test [14], in [15], in [16] and in test [17] was “inactive” each time. Besides, in test [5], the max response is -7.12%.
Take `CCCCCCCCS(=O)(=O)Cl`: the Potency result in [1], in [2], in [3], in test [4], in [6] and in [7] was “inactive” throughout. In addition, the Potency entry in test [8], in test [18], in test [9], in [10], in test [11] and in test [12] was “inactive” throughout. Moreover, the Potency entry in test [13], in test [19], in test [15], in [16] and in [17] was “inactive” each time. For the same molecule, in test [5], the max response was 19.7%.
Turning to `Cc1[nH]c(=O)c(C#N)cc1-c1ccc2nccn2c1`, the Potency result in test [1], in test [2], in test [3], in test [4], in test [6] and in [7] was “inactive” each time. In addition, the Potency result in test [8], in test [18], in [9], in test [10], in test [20] and in test [11] was “inactive” in each case. Also, the Potency result in [12], in test [13], in [14], in test [15], in test [16] and in [17] was “inactive” each time. For the same molecule, in [5], the max response was 5.99%.
Take `CC(C)(O)C(=O)c1ccccc1`: the Potency result in test [1], in [2], in test [3], in test [4], in test [6] and in test [7] was “inactive” each time. The Potency entry in test [18], in test [9], in test [10], in test [20], in [11] and in test [12] was “inactive” throughout. In addition, the Potency result in test [13], in [19], in test [14], in test [15], in [16] and in test [17] was “inactive” in each case. In test [5], the max response is 1.69%.
Turning to `CCC(C)C1CCCCC1=O` (stereo not given), the Potency result in [1], in [2], in test [3], in [4], in [6] and in test [7] was “inactive” each time. Also, the Potency result in [8], in test [9], in [10], in [20], in [11] and in [12] was “inactive” in each case. The Potency result in test [13], in [19], in test [14], in test [15], in test [16] and in test [17] was “inactive” in each case. Besides, in test [5], the max response was 7.3%.
Consider `CCCC(=O)O[C@]1(C(=O)CO)CC[C@H]2[C@@H]3CCC4=CC(=O)CC[C@]4(C)[C@H]3[C@@H](O)C[C@@]21C`, for which the Potency result in test [1], in test [2], in [3], in test [4], in test [6] and in [7] was “inactive” in each case. Moreover, the Potency entry in test [8], in test [9], in [20], in test [11], in test [12] and in [13] was “inactive” each time. Moreover, the Potency entry in test [19], in [14], in test [15] and in test [16] was “inactive” in each case. Also, in test [5], the max response is 0.181%. Moreover, the Potency in test [10] is 10.7 µM (active); in test [17], 2.13 µM (active).
For the molecule `COC(=O)[C@@H](N)Cc1ccc(O)c(O)c1`, the Potency result in test [1], in [2], in test [3], in [4], in test [6] and in test [7] was “inactive” each time. The Potency entry in test [8], in [18], in [9], in test [10], in [11] and in [12] was “inactive” in each case. The Potency entry in test [13], in [19], in test [14], in test [15], in test [16] and in test [17] was “inactive” in each case. In test [5], the max response is 2.16%.
